Source: PubChem BioAssay (Tox21)
Records with an inconclusive call do not appear. Calls of active or inactive are those of the source. Unless noted, the call rests on the fitted dose curve; in most records, active means well fitted curve in the direction sought with a large enough effect in the repeat runs; inconclusive means weak or mixed curves; inactive means no such curve, though single readings can be large; an effect the other way counts as inactive or inconclusive.

How the values were obtained:
[1] = qHTS assay to identify small molecule agonists of the RXR signaling pathway - cell viability counter screen (AID 1159529);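 further: HEK 293T cells carrying an RXR-alpha UAS beta-lactamase reporter; series mostly up to about 77 µM; nearly all actives have a fitted effect of over 50% in size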
Procedure, shortened: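 Same-well viability check after the LiveBLAzer FRET read: CellTiter-Glo added, luminescence measured after 30 min at room temperature. Reporter HEK 293T cells had been treated with compounds for 16 hr following a 5 hr preincubation.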

[2] = qHTS assay to identify small molecule agonists of the retinoic acid receptor (RAR) signaling pathway (AID 1159553)
Procedure, shortened: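 Quantitative high-throughput format: the Tox21 10K library was tested on C3RL4 RARE-luciferase cells for 6 hr at 37 C and 5% CO2, with luminescence measured after a 30 min room-temperature reagent step.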

[3] = qHTS assay to identify small molecule antagonists of the estrogen related receptor (ERR) signaling pathway - cell viability counter screen (AID 1224818);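 further: series mostly up to about 46 µM; viability measured after 17.5 h of compound exposure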
Procedure, shortened: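 Quantitative high-throughput viability counter screen in ERR cells. Compounds (DMSO) incubated 17.5 h at 37 C; read-out was CellTiter-Fluor fluorescence.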

[4] = qHTS assay to identify small molecule antagonists of the estrogen related receptor (ERR) signaling pathway (AID 1224819;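 further: luminescence from an ERR-driven luciferase reporter measured with One-Glo reagent; series mostly up to about 46 µM; nearly all actives have a fitted effect of over 50% in size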)
Procedure, shortened: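 ERR reporter cell line (NTP) plated at 2,000 cells/well, settled 6 h at 37C/5% CO2, then exposed to LOPAC compounds for 18 h at 37C. One-Glo luciferase luminescence read after 30 min at room temperature.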

[5] = qHTS assay to identify small molecule agonists of the estrogen related receptor (ERR) signaling pathway (AID 1224820)
Procedure, shortened: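 Following a 6 h settling period, 2,000 ERR cells per well receive DMSO-dissolved compounds by pin tool and incubate 18 h at 37 C; agonist activity is scored from One-Glo luminescence read 30 min post-addition.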

[6] = tested on: estrogen-related receptor alpha (ERRalpha) with PGC-1alpha coactivator, human; test: qHTS assay to identify small molecule antagonists of the estrogen related receptor signaling pathway with the pleiotropic PPARgamma coactivator (PGC) (AID 1224821; calls by dose curve;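 further: series mostly up to about 46 µM; lower luminescence signal means antagonism of PGC/ERR signalling; nearly all actives have a fitted effect of over 50% in size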)
Procedure, shortened: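 Screening used NTP's PGC/ERR cells, dosed via pin tool with compound in DMSO alongside positive and negative controls. After 18 h at 37 C, One-Glo reagent sat 30 min at room temperature before luminescence detection.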

[7] = qHTS assay to identify small molecule antagonists of the estrogen related receptor signaling pathway with the pleiotropic PPARgamma coactivator (PGC) cell viability counter screen (AID 1224822; further: series mostly up to about 46 µM)
Procedure, shortened: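 Cytotoxicity in the PGC/ERR cell line is assessed with CellTiter-Fluor, read as fluorescence intensity 30 min after reagent addition, following 17.5 h compound treatment at 37 C.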

[8] = qHTS assay to identify small molecule agonists of the estrogen related receptor signaling pathway with the pleiotropic PPARgamma coactivator (PGC) (AID 1224823)
Procedure, shortened: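 In this quantitative high-throughput screen, an 18 h, 37 C treatment of PGC/ERR cells with compounds in DMSO preceded a One-Glo luminescence read taken after 30 min at room temperature.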

[9] = qHTS assay to identify small molecule antagonists of the estrogen related receptor (ERR) signaling pathway from Tox21 library - cell viability counter screen (AID 1224834); further: nearly all actives have a fitted effect of over 30% in size
Procedure, shortened: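 Compounds in DMSO were pinned onto ERR cells that had been incubated for 6 h, and the plates were held at 37 C for 17.5 h. CellTiter-Fluor reagent was then added and fluorescence was measured after 30 min.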

[10] = molecular target: Luciferin 4-monooxygenase (Photinus pyralis) (UniProt P08659); test: qHTS assay to identify small molecule inhibitors of firefly luciferase (AID 1224835); further: series mostly up to about 120 µM; nearly all actives have a fitted effect of over 25% in size
Procedure, shortened: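 Quantitative HTS format; KM concentrations of both substrates. Purified P. pyralis FLuc activity quantified from luminescence images.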

[11] = qHTS assay to identify small molecule agonists of the constitutive androstane receptor (CAR) signaling pathway - cell viability counter screen (AID 1224836); further: series mostly up to about 92 µM; nearly all actives have a fitted effect of over 45% in size
Procedure, shortened: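 Compound titrations (15 concentrations) went onto HepG2-CYP2B6-hCAR cells 4 h after seeding, alongside PK11195 at a final 0.75 uM; a 23 h, 37 C/5% CO2 incubation preceded CellTiter-Fluor viability measurement.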

[12] = qHTS assay to identify small molecule antagonists of the constitutive androstane receptor (CAR) signaling pathway - cell viability counter screen (AID 1224837); further: series mostly up to about 92 µM; nearly all actives have a fitted effect of over 45% in size
Procedure, shortened: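 Cells are seeded, rested 4 hr at 37 C/5% CO2, dosed with compound (15-point series) and 50 nM CITCO, incubated a further 23 hr, and then CellTiter-Fluor reagent is added before fluorescence is read. The line is HepG2 with stable hCAR and CYP2B6-2.2kb.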

[13] = molecular target: Nuclear receptor subfamily 1 group I member 3 (Homo sapiens) (UniProt Q14994); test: qHTS assay to identify small molecule agonists of the constitutive androstane receptor (CAR) signaling pathway (AID 1224839);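 further: HepG2 cells stably carrying human CAR and a CYP2B6 luciferase reporter; series mostly up to about 92 µM; nearly all actives have a fitted effect of over 15% in size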
Procedure, shortened: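 In this screen, CAR-driven CYP2B6 promoter activity is measured by luminescence in HepG2-CYP2B6-hCAR cells after 24 h with test compounds and 0.75 uM PK11195 (final concentration).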

[14] = qHTS assay to identify small molecule antagonists of the estrogen related receptor signaling pathway with the pleiotropic PPARgamma coactivator (PGC) from Tox21 10K library - cell viability counter screen (AID 1224840; active means well fitted cell-killing curve with a large enough effect in the repeat runs, not every such curve was filed as active; further: nearly all actives have a fitted effect of over 40% in size)
Procedure, shortened: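 Cell viability is measured by CellTiter-Fluor fluorescence in PGC/ERR cells that receive compounds after a 6-hour attachment period and are then incubated 17.5 hours at 37 C.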

[15] = qHTS assay to identify small molecule antagonists of the estrogen related receptor signaling pathway with the pleiotropic PPARgamma coactivator (PGC) from Tox21 10K library (AID 1224841; call rule not given here; further: series mostly up to about 92 µM; actives are mostly falling curves and most rising ones were filed inactive; nearly all actives have a fitted effect of over 50% in size)
Procedure, shortened: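 Cells stably carrying the PGC/ERR reporter, seeded at 2,000 per well, received pin-transferred compounds 6 h post-plating. Exposure lasted 18 h at 37 C. Signal: One-Glo luminescence.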

[16] = qHTS assay to identify small molecule agonists of the estrogen related receptor signaling pathway with the pleiotropic PPARgamma coactivator (PGC) from Tox21 10K library (AID 1224842); further: nearly all actives have a fitted effect of over 15% in size
Procedure, shortened: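 PGC/ERR reporter cells (NTP line) were seeded 2,000 per well, rested 6 h at 37 C/5% CO2, then pin-dosed with compounds in DMSO for 18 h at 37 C; luciferase read by One-Glo luminescence after 30 min at room temperature.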

[17] = molecular target: Nuclear receptor subfamily 1 group I member 3 (Homo sapiens) (UniProt Q14994); test: qHTS assay to identify small molecule antagonists of the constitutive androstane receptor (CAR) signaling pathway (AID 1224838);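 further: HepG2 cells stably expressing hCAR with CYP2B6 luciferase reporter stimulated by CITCO; nearly all actives have a fitted effect of over 40% in size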
Procedure, shortened: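 Luminescence from a CYP2B6-2.2kb promoter reporter in hCAR-expressing HepG2 cells reflects CAR signaling. Cells received compounds at 15 concentrations and 50 nM CITCO (final), then incubated 24 h at 37 C/5% CO2.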

[18] = molecular target: Thyrotropin receptor (Homo sapiens) (UniProt P16473); test: qHTS assay to identify small molecule agonists of the thyroid stimulating hormone receptor (TSHR) signaling pathway (AID 1224843; calls by dose curve; further: nearly all actives have a fitted effect of over 45% in size)
Procedure, shortened: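 Using 15 concentrations per compound in triplicate, cAMP production was monitored in TSHR-HEK293 cells after 30 min compound incubation at RT; HTRF reagents followed, with fluorescence intensity recorded after 1 h.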

[19] = qHTS assay to identify small molecule antagonists of the retinoic acid receptor (RAR) signaling pathway (AID 1159552; further: nearly all actives have a fitted effect of over 50% in size)
Procedure, shortened: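 Readout: luciferase luminescence, 30 min post-reagent at RT. Setup: C3RL4 RARE reporter cells, compounds plus retinol 1 uM final, 6 hr incubation at 37 C and 5% CO2.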

Measured: Potency

Sequence of Luciferin 4-monooxygenase (Photinus pyralis) (P08659 whole entry, looked up): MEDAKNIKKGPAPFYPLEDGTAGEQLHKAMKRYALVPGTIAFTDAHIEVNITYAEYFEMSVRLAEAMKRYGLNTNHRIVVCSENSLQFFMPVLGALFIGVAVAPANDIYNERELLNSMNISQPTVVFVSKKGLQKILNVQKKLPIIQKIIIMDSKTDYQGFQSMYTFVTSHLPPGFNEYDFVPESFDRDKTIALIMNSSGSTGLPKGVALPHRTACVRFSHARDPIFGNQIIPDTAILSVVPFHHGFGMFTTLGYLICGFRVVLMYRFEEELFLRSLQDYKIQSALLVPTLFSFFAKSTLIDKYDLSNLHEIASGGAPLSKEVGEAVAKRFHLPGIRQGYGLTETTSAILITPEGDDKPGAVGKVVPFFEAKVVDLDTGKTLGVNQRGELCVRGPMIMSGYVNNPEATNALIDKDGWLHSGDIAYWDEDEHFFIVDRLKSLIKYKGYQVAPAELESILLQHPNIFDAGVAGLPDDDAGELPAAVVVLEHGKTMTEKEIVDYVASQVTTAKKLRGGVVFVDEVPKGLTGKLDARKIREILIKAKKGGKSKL
Sequence of Nuclear receptor subfamily 1 group I member 3 (Homo sapiens) (Q14994 whole entry, looked up): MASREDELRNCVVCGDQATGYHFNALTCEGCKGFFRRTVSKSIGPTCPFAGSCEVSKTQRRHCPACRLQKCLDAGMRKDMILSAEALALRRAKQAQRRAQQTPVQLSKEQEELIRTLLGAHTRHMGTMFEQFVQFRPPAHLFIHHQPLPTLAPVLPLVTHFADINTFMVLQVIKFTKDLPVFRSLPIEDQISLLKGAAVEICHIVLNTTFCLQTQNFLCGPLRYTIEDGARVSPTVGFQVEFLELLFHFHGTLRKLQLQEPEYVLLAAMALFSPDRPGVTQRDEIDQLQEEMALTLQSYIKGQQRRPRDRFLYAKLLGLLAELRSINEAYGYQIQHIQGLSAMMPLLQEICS
Sequence of Thyrotropin receptor (Homo sapiens) (P16473 whole entry, looked up): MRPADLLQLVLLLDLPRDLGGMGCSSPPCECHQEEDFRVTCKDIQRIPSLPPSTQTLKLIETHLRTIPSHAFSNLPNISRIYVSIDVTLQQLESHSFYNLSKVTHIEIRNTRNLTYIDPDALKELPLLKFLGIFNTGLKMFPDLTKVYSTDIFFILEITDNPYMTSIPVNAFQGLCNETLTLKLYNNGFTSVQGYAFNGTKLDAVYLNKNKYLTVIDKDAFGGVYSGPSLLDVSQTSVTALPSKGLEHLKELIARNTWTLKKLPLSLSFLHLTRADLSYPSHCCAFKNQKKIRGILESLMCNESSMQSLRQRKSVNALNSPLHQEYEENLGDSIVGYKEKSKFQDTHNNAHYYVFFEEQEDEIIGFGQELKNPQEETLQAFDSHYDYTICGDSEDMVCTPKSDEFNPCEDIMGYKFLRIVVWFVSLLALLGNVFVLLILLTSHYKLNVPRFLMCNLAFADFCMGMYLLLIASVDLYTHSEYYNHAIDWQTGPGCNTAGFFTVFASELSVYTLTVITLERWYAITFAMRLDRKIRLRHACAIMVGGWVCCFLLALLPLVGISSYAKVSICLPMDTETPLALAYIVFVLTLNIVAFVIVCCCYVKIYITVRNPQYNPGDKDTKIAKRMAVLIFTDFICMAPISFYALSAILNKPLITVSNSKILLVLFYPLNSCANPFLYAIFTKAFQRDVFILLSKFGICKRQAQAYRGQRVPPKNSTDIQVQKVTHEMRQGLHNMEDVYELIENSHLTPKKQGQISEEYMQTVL

Nc1ccn([C@@H]2O[C@H](CO)[C@@H](O)[C@@H]2O)c(=O)n1
not listed: [17] | [18] | [19]
inactive: all other assays above

CCCn1cc[n+](C)c1C
inactive: [1] | [2] | [9] | [10] | [11] | [12] | [14]

CC(C)C1CCC(O)CC1 (stereo unspecified)
inactive: [1] | [9] | [10] | [11] | [12] | [17] | [13] | [14] | [18]

CC(C)=CCC/C(C)=C/C#N
inactive: [1] | [19] | [9] | [10] | [11] | [12] | [17] | [13] | [14] | [18]

CN1C(C)(C)CC(O)CC1(C)C
inactive: [1] | [9] | [10] | [11] | [12] | [17] | [13] | [14] | [18]

CCN[C@H]1C[C@H](C)S(=O)(=O)c2sc(S(N)(=O)=O)cc21
inactive: [1] | [9] | [10] | [11] | [12] | [13] | [14]

O=C(O)c1cc(C(=O)O)cc(C(=O)O)c1
inactive: [1] | [2] | [9] | [10] | [11] | [12] | [17] | [13] | [14] | [18]

CCOC(=O)c1cnc2c(cnn2CC)c1NN=C(C)C
inactive: [1] | [3] | [7] | [9] | [10] | [11] | [12] | [17] | [13] | [14]

CC(C)CC(C)(N)C#N (stereo unspecified)
inactive: [1] | [9] | [10] | [11] | [12] | [17] | [13] | [14]

C=C(C)C(=O)OCCOCCOCCOCCOC(=O)C(=C)C
inactive: [1] | [19] | [9] | [10] | [11] | [12] | [17] | [13] | [14] | [18]

COc1cc(C(=O)NCc2ccc(OCCN(C)C)cc2)cc(OC)c1OC
inactive: [1] | [2] | [9] | [10] | [11] | [12] | [17] | [13] | [14] | [18]
